Among the data in article PMC7862700, “An all-to-all approach to the identification of sequence-specific readers for epigenetic DNA modifications on cytosine” are binding signal values, retold here.

What all share (test): DAPPL (digital affinity profiling via proximity ligation, sequencing); 10 mM Tris-HCl pH 7.5, 50 mM NaCl, 1 mM DTT, 4% glycerol, room temperature, 30 min; GST-TFs on glutathione beads, 16-mer random dsDNA library, 0.1% formaldehyde crosslink after washing; high values mean tight binding
Details in all cases: protein: recombinant; tags: N-terminal GST; dsDNA, one strand shown

Assay [1] concerns the target T1, ERF (Homo sapiens, UniProt P50548 1-548).
T1 sequence: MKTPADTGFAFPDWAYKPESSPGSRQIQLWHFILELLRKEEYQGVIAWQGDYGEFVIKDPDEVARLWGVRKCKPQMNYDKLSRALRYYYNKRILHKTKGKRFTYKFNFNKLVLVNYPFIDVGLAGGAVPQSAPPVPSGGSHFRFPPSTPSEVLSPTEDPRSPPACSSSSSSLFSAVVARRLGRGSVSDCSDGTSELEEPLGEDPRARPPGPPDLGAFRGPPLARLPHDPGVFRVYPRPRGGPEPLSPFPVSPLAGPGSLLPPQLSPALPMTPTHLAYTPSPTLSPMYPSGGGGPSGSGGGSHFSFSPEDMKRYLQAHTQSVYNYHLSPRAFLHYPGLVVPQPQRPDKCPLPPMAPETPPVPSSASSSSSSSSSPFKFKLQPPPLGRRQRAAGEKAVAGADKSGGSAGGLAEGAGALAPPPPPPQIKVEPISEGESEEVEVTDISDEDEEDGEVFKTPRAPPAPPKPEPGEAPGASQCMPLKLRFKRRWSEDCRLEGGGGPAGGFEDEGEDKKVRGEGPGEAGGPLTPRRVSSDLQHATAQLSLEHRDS
In outline:
(§1)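 Pools were built from human transcription factors expressed in yeast as GST fusions, captured on glutathione beads and DNA-barcoded, along with a tag-only sample. Incubation with 200 nmole of a 16-mer random double-stranded DNA library lasted 30 min at room temperature in Tris/NaCl/DTT/glycerol buffer, and was followed by washing, 0.1% formaldehyde crosslinking, proximity ligation, PCR amplification and Illumina NextSeq500 sequencing. Binding signal is the quotient of each hexamer's read frequency for a factor and its frequency for the tag-only sample.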

Assay [2] addresses T2, ETV3L (Homo sapiens, UniProt Q6ZN32 1-361).
T2 sequence: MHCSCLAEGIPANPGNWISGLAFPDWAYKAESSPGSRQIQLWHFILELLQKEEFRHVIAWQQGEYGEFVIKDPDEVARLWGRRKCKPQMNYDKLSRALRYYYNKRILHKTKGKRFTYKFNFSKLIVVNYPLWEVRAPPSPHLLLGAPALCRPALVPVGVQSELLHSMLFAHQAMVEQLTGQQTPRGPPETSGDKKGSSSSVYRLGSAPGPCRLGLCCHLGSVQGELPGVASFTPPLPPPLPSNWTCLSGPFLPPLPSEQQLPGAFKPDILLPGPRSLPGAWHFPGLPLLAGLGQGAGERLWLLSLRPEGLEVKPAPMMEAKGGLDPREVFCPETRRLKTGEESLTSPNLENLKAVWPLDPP
In short, it runs like this:
as §1

In assay [3] the target is T3, ETS2 (Homo sapiens, UniProt P15036 1-469).
T3 sequence: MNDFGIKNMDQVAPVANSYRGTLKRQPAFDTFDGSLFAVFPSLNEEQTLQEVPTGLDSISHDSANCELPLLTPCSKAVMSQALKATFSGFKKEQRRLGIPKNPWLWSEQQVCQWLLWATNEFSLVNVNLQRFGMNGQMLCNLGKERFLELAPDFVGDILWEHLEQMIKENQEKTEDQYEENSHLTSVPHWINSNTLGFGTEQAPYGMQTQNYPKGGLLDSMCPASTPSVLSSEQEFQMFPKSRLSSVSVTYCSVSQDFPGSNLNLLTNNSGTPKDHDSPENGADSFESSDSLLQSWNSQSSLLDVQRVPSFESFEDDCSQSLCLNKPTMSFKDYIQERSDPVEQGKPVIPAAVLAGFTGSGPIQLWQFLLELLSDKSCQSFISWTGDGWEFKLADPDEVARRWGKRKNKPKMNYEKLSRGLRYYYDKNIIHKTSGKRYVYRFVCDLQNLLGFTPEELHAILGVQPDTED
In outline:
as §1

Assay [4] deals with T4, SPDEF (Homo sapiens, UniProt O95238 1-335).
T4 sequence: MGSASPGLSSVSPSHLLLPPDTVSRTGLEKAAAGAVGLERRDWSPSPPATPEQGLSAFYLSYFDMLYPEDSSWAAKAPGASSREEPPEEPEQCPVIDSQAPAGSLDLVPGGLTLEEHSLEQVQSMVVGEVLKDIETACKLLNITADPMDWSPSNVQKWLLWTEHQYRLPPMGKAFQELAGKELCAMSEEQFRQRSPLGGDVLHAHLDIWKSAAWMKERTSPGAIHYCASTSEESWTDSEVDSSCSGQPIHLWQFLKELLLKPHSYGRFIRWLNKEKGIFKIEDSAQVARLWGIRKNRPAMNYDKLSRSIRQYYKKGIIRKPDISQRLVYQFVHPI
In short, it runs like this: as §1

The target in assay [5] is T5, ETV7 (Homo sapiens, UniProt Q9Y603 1-341).
T5 sequence: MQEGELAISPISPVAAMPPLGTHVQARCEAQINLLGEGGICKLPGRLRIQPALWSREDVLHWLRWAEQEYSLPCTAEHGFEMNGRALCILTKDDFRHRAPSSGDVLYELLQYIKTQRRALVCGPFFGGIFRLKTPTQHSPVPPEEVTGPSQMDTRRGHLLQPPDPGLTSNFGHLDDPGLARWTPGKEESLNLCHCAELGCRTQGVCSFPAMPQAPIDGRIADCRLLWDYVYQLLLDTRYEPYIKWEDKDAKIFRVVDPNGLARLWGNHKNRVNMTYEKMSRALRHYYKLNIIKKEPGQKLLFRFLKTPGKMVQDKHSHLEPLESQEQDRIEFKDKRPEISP
In outline: as §1

The target of assay [6] is T6, ELF5 (Homo sapiens, UniProt Q9UKW6-2 1-255).
T6 sequence: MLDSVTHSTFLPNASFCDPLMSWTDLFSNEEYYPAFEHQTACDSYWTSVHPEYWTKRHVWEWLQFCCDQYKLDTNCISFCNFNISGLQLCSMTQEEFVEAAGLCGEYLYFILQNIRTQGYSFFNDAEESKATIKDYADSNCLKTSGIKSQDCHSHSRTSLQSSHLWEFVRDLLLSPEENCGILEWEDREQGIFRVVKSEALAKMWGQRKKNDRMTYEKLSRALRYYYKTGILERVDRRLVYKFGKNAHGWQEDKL
In short, it runs like this:
as §1

Assay [7] deals with T7, ETV3 (Homo sapiens, UniProt P41162-2 1-143).
T7 sequence: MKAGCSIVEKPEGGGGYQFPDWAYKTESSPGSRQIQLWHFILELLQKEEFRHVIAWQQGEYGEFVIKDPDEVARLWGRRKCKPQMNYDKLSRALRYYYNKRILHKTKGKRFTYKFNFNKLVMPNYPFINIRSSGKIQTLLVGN
In short, it runs like this: as §1

The target of assay [8] is ETV6 (Homo sapiens, UniProt P41212 1-452). In outline:
as §1

Sequence of ETV6 (P41212 whole entry): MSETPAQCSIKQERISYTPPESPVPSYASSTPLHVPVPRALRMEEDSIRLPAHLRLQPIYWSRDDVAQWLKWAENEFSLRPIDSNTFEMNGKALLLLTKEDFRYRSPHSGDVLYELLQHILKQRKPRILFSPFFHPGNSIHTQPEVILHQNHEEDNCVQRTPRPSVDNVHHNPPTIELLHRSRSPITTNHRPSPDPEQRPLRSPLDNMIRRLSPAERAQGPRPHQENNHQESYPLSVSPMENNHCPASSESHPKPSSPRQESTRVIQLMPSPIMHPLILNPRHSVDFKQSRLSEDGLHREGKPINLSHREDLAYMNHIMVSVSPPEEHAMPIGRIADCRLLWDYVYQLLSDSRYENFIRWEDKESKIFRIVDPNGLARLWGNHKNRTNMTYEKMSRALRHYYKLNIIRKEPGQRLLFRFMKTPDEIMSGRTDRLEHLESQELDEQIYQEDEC

Consider ACACTG, for which the binding signal was 1.17 fold enrichment (6-mer frequency, TF over GST control) in assay [1]; 1.11 fold enrichment (6-mer frequency, TF over GST control) in assay [2]; 1.06 fold enrichment (6-mer frequency, TF over GST control) in assay [3]; 1.05 fold enrichment (6-mer frequency, TF over GST control) in assay [4]; 1.03 fold enrichment (6-mer frequency, TF over GST control) in assay [5]; 1.05 fold enrichment (6-mer frequency, TF over GST control) in assay [6]. Also, the binding signal in assay [7] was 1.01 fold enrichment (6-mer frequency, TF over GST control); in assay [8] it was 1.04 fold enrichment (6-mer frequency, TF over GST control).

In the case of GTTCCA, the binding signal was 1 fold enrichment (6-mer frequency, TF over GST control) in assay [1]; 1.04 fold enrichment (6-mer frequency, TF over GST control) in assay [2]; 1.13 fold enrichment (6-mer frequency, TF over GST control) in assay [3]; 1.1 fold enrichment (6-mer frequency, TF over GST control) in assay [4]; 1.12 fold enrichment (6-mer frequency, TF over GST control) in assay [5]; 1.07 fold enrichment (6-mer frequency, TF over GST control) in assay [6]. Moreover, the binding signal in assay [7] was 1.04 fold enrichment (6-mer frequency, TF over GST control); in assay [8] it was 1.04 fold enrichment (6-mer frequency, TF over GST control).

CGTTAT: the binding signal in assay [1] is 1.17 fold enrichment (6-mer frequency, TF over GST control); in assay [2] it was 1.2 fold enrichment (6-mer frequency, TF over GST control); in assay [3], 1.15 fold enrichment (6-mer frequency, TF over GST control); in assay [4] it was 1.08 fold enrichment (6-mer frequency, TF over GST control); in assay [5], 1.21 fold enrichment (6-mer frequency, TF over GST control); in assay [6], 1.05 fold enrichment (6-mer frequency, TF over GST control). For the same sequence, the binding signal in assay [7] was 1.18 fold enrichment (6-mer frequency, TF over GST control); in assay [8], 1.09 fold enrichment (6-mer frequency, TF over GST control).

Turning to TTAGCG, the binding signal in assay [1] is 1.05 fold enrichment (6-mer frequency, TF over GST control); in assay [2], 1.06 fold enrichment (6-mer frequency, TF over GST control); in assay [3], 1.06 fold enrichment (6-mer frequency, TF over GST control); in assay [4], 1.04 fold enrichment (6-mer frequency, TF over GST control); in assay [5], 1.11 fold enrichment (6-mer frequency, TF over GST control); in assay [6], 1.02 fold enrichment (6-mer frequency, TF over GST control). In addition, the binding signal was 1.03 fold enrichment (6-mer frequency, TF over GST control) in assay [7] and 1.04 fold enrichment (6-mer frequency, TF over GST control) in assay [8].

With CTGCCA, the binding signal in assay [1] is 1.18 fold enrichment (6-mer frequency, TF over GST control); in assay [2] it was 1.25 fold enrichment (6-mer frequency, TF over GST control); in assay [3], 1.18 fold enrichment (6-mer frequency, TF over GST control); in assay [4], 1.15 fold enrichment (6-mer frequency, TF over GST control); in assay [5], 1.08 fold enrichment (6-mer frequency, TF over GST control); in assay [6], 1.2 fold enrichment (6-mer frequency, TF over GST control). Moreover, the binding signal in assay [7] is 1.09 fold enrichment (6-mer frequency, TF over GST control); in assay [8], 1.14 fold enrichment (6-mer frequency, TF over GST control).

As for AACGTC, the binding signal is 1.01 fold enrichment (6-mer frequency, TF over GST control) in assay [1]; 1.03 fold enrichment (6-mer frequency, TF over GST control) in assay [2]; 1.14 fold enrichment (6-mer frequency, TF over GST control) in assay [3]; 1.11 fold enrichment (6-mer frequency, TF over GST control) in assay [4]; 1.11 fold enrichment (6-mer frequency, TF over GST control) in assay [5]; 1.1 fold enrichment (6-mer frequency, TF over GST control) in assay [6]. In addition, the binding signal in assay [7] was 1.07 fold enrichment (6-mer frequency, TF over GST control); in assay [8], 1.05 fold enrichment (6-mer frequency, TF over GST control).

As to GTTACA, the binding signal was 1.24 fold enrichment (6-mer frequency, TF over GST control) in assay [1]; 1.06 fold enrichment (6-mer frequency, TF over GST control) in assay [2]; 1.2 fold enrichment (6-mer frequency, TF over GST control) in assay [3]; 1.21 fold enrichment (6-mer frequency, TF over GST control) in assay [4]; 1.12 fold enrichment (6-mer frequency, TF over GST control) in assay [5]; 1.14 fold enrichment (6-mer frequency, TF over GST control) in assay [6]. The binding signal is 1.09 fold enrichment (6-mer frequency, TF over GST control) in assay [7] and 1.07 fold enrichment (6-mer frequency, TF over GST control) in assay [8].
